CaV13 FRET inh = Primary screen for inhibitors of IQ motif and Ca2+-dependent inactivation inhibitor domain binding in CACNA1D, Förster resonance energy transfer in living cells, …. HEK cells, CFP/YFP FRET ICDI-IQ, plate reader, 10 min; percent FRET-ratio fall versus neutral wells. inhibition, % at 12.3 µM. 0.098% of 340,000 active;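 active means mean replicate inhibition of at least 30% and at least 1% of replicates passing that level; inconclusive means only one of the two criteria is met; inactive means neither criterion is met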
DENV2 CPE = inhibitors of DENV2 cytopathic effect; 1.7% of 350,000 active; CPE inhibition, % at 9.99 µM; DENV2-infected cells, cytopathic effect rescue, plate reader; AID 651640; in the data active means CPE inhibition above about 20%, passing the limit was not always enough; inconclusive means no clear call, values can overlap the other calls; tested in BHK-21 cells
PGC1a acetyl inh = lowers PGC1a acetylation signal in U2OS cells; AID 651687; AlphaScreen anti-acetyl-lysine; with virally co-expressed GCN5 acetyltransferase; inhibition, % at 15.6 µM; 0.17% of 350,000 active;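 active means every replicate shows inhibition of at least 40%; inconclusive means mean inhibition at least 40% but some replicate below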
GSIS activator = GLuc luminescence reporter in INS-1E cells, primary screen for activators of glucose-dependent secretion of insulin. INS-1E GLuc reporter insulin secretion, 2-3 h. activation, % at 16.6 µM. 0.61% of 370,000 active;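 active means lowest replicate activation of at least 40%, so every replicate reaches that level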
ERAP1 inh = blocks human ERAP1 aminopeptidase activity; Q9NZ08; recombinant ERAP1, Leu-AMC fluorescence, 60 min; inhibition, % at 10.7 µM; 0.15% of 340,000 active; AID 652197;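 active means mean replicate inhibition of at least 30%, or all replicates individually reaching that 30% level; inactive means mean below 30% and not every replicate reaching it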
Ecoli rRNA inh = inhibits bacterial ribosomal RNA function over humanized ribosomes | E. coli WT GFP vs humanized-ribosome RFP mutants, fluorescence, 24 h; stronger effect = lower value; DMSO median 0, no signal -100 | GFP signal change (wild-type ribosome), % (concentration not given with the values) | 1.6% of 350,000 active | AID 720706;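 active means significant combined selectivity score with lowered wild-type GFP, culture density cut under 30%, mutant RFP and density less affected; inactive means any of these conditions unmet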
Numbers stand for hits. Rows were chosen to be rich in hits. Some 3.2% of all compounds tested hit in one or more screens of this group.

`COc1ccccc1-c1cn(CC[C@H]2CC[C@H](NC(=O)C3CCC3)[C@H](CO)O2)nn1` gave DENV2 CPE 35, PGC1a acetyl inh inactive, GSIS activator inactive, ERAP1 inh inactive and Ecoli rRNA inh inactive.
For C[C@H]1CN([C@@H](C)CO)C(=O)Cc2cc(NC(=O)Nc3ccc4c(c3)OCO4)ccc2O[C@H]1CN(C)Cc1ccc(C(=O)O)cc1 the results were DENV2 CPE 78, PGC1a acetyl inh inactive, GSIS activator inactive, ERAP1 inh inactive and Ecoli rRNA inh inactive.
`O=C(O)c1ccc2c(c1)C1C=CCC1C(c1ccncc1)N2` (stereo not drawn) gave CaV13 FRET inh inactive, DENV2 CPE inactive, PGC1a acetyl inh inactive, GSIS activator inactive and Ecoli rRNA inh inactive.
Screening Cc1ccc(S(=O)(=O)Nc2ccc3c(c2)C(=O)N([C@H](C)CO)C[C@@H](C)[C@@H](CN(C)S(=O)(=O)c2cn(C)cn2)OCCCC[C@H](C)O3)cc1 returned DENV2 CPE 34, PGC1a acetyl inh inactive, GSIS activator inactive, ERAP1 inh inactive and Ecoli rRNA inh inactive.
For CCCC#Cc1cnc2c(c1)C(=O)N([C@H](C)CO)C[C@H](C)[C@H](CN(C)C(=O)Nc1ccc(OC)cc1)O2 the results were DENV2 CPE inactive, PGC1a acetyl inh inactive, GSIS activator inactive, ERAP1 inh inactive and Ecoli rRNA inh inactive.
Screening Cc1cccc(S(=O)(=O)N2CC[C@@H]3[C@@H](CO)Nc4ccc(C#Cc5cccc(F)c5)cc4[C@@H]32)c1 returned DENV2 CPE inactive, PGC1a acetyl inh inactive, GSIS activator inactive, ERAP1 inh inactive and Ecoli rRNA inh inactive.
CCCNC(=O)C[C@@H]1C[C@H]2c3cc(NS(C)(=O)=O)ccc3O[C@H]2[C@@H](CO)O1 was read as DENV2 CPE inactive, PGC1a acetyl inh inactive, GSIS activator inactive, ERAP1 inh inactive and Ecoli rRNA inh inactive.
For O=C(CSc1nc2scc(-c3ccccc3)c2c(=O)[nH]1)NC1CCCCC1 the results were CaV13 FRET inh inactive, DENV2 CPE inactive, GSIS activator inactive, ERAP1 inh inactive and Ecoli rRNA inh inactive.
COC(=O)c1cccc(N/C=C(\[N+](=O)[O-])S(=O)(=O)c2ccccc2)c1 was read as CaV13 FRET inh inactive, DENV2 CPE inactive, PGC1a acetyl inh inactive, GSIS activator 51.1, ERAP1 inh inactive and Ecoli rRNA inh inactive.
For COc1ccccc1S(=O)(=O)N[C@@H]1CC[C@@H](CCNC(=O)C2CCCC2)O[C@@H]1CO the results were DENV2 CPE 20, PGC1a acetyl inh inactive, GSIS activator inactive, ERAP1 inh inactive and Ecoli rRNA inh inactive.
For O=C(C[C@H]1CC[C@H](NC(=O)CC2CC2)[C@@H](CO)O1)NCc1ccc(Cl)cc1 the results were DENV2 CPE inactive, PGC1a acetyl inh inactive, GSIS activator inactive, ERAP1 inh inactive and Ecoli rRNA inh inactive.
CCOCCCn1c(=NC(=O)c2ccco2)c(C(=O)OCC)cc2c(=O)n3cccc(C)c3nc21 was read as CaV13 FRET inh inactive, DENV2 CPE inactive, PGC1a acetyl inh inactive and ERAP1 inh 60.1.
Cc1ccc(N(C)C(=O)N2CCN(S(=O)(=O)c3ccc(C)cc3)CC2)cc1 was read as CaV13 FRET inh inactive, DENV2 CPE 59, PGC1a acetyl inh inactive, GSIS activator inactive, ERAP1 inh inactive and Ecoli rRNA inh inactive.
Screening CC(=O)n1cc([C@H]2C=C(C(=O)N3CCN(Cc4ccc5c(c4)OCO5)CC3)O[C@@H](OCc3ccc(CO)cc3)C2)c2ccccc21 returned CaV13 FRET inh inactive, DENV2 CPE 24, PGC1a acetyl inh inactive, GSIS activator inactive, ERAP1 inh inactive and Ecoli rRNA inh inactive.
COc1cc(C(=O)NC(=S)Nc2ccc(NC(=O)c3ccco3)cc2)cc(OC)c1OC was read as CaV13 FRET inh inactive and GSIS activator inactive.
`C=CCn1c(SCC(=O)NCc2ccc3c(c2)OCO3)nc2scc(-c3ccc(F)cc3)c2c1=O` gave CaV13 FRET inh inactive, PGC1a acetyl inh inactive and GSIS activator 112.
COc1ccc(CNC(=O)Cn2nc(C(F)(F)F)c(Br)c2C)cc1 was read as CaV13 FRET inh inactive, DENV2 CPE inactive, GSIS activator inactive, ERAP1 inh inactive and Ecoli rRNA inh inactive.
`CC(=O)N(C)C[C@H]1Oc2cc(C#Cc3ccc(F)cc3)ccc2S(=O)(=O)N([C@@H](C)CO)C[C@@H]1C` gave DENV2 CPE inactive, PGC1a acetyl inh inactive, GSIS activator inactive, ERAP1 inh inactive and Ecoli rRNA inh inactive.
